KLF5 inhibitor = KLF5 expression inhibitors, primary screen, DLD-1 cells, luminescence | DLD-1 KLF5 promoter-luciferase reporter | inhibition, % at 5 µM | 290,000 compounds, 0.23% hits | AID 1700, 2009;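 active = inhibition above a per-plate limit of that plate's mean compound inhibition plus 3 SD, cut at about 60% in these data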;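 note: higher means less KLF5 promoter-driven luciferase light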
Ba/F3 V617F tox = reduced viability of JAK2V617F-dependent Ba/F3 cells, primary screen, JAK2V617F inhibitor project, cell-based, Ba/F3 EpoR-JAK2V617F, luminescence. ATP luminescence. 220,000 compounds, 1.1% hits. AID 1446, 2008. inhibition, % at 5.6 µM;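 active = inhibition above the campaign mean plus 3 SD over all tested compounds, cut at about 24% in these data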;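 note: cytokine-independent growth of Ba/F3 cells driven by EpoR plus mutant JAK2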
APP 5UTR inh = inhibitors of APP translation via 5'UTR reporter, primary screen, APP 5'UTR luciferase, SH-SY5Y cells; SH-SY5Y APP 5'UTR-luciferase reporter, luminescence; inhibition, % at 2 µM; 190,000 compounds, 0.82% hits; AID 1285, 2008;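 active = inhibition above a set limit, derived from the sample mean plus 3 SD, cut at about 45% in these data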
IEC-6 cytotox = cytotoxicity in IEC-6 intestinal epithelial cells, primary screen, cytotoxicity control for KLF5 inhibitor project, cell-based, luminescence | IEC-6 cytotoxicity, luminescence viability | inhibition, % at 5 µM | 290,000 compounds, 0.78% hits | AID 1825, 2009; in the data active = inhibition above about 22%
BaF3 tox = parental Ba/F3 cell viability inhibition, counter-screen for JAK2V617F inhibitor project, murine pro-B, CellTiter-Glo luminescence; CellTiter-Glo ATP luminescence; inhibition, % at 5.6 µM; 220,000 compounds, 1.1% hits;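 active = inhibition above a per-campaign cutoff, the mean inhibition of all tested compounds plus 3 SD, cut at about 27% in these data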
A number is an active result. Most compounds without a hit are left out; they make up all but 1.8% or so of the library.

CCCCn1c(/C=C/c2ccco2)nc2ccccc21 was read as KLF5 inhibitor inactive, Ba/F3 V617F tox inactive, APP 5UTR inh inactive, IEC-6 cytotox inactive and BaF3 tox inactive.
Screening N#Cc1cc([N+](=O)[O-])ccc1NC(=O)COC(=O)CC1CCCC1 returned KLF5 inhibitor inactive, Ba/F3 V617F tox inactive, IEC-6 cytotox inactive and BaF3 tox inactive.
`COc1ccc(N=c2cc(-c3ccc(OC)cc3)oc3ccccc23)cc1` gave KLF5 inhibitor inactive, Ba/F3 V617F tox inactive, APP 5UTR inh inactive, IEC-6 cytotox inactive and BaF3 tox inactive.
`Cc1ccc(-c2nc3ccccc3[nH]2)s1` gave KLF5 inhibitor inactive, Ba/F3 V617F tox inactive, APP 5UTR inh inactive, IEC-6 cytotox inactive and BaF3 tox inactive.
`O=[N+]([O-])c1ccc(Sc2cccc[n+]2[O-])c2nonc12` gave KLF5 inhibitor inactive, Ba/F3 V617F tox 99, IEC-6 cytotox 100 and BaF3 tox 105.
Screening COc1ccc(NS(=O)(=O)c2cccc(NC(=O)c3ccc(S(=O)(=O)N4CCCCCC4)cc3)c2)cc1 returned KLF5 inhibitor inactive, Ba/F3 V617F tox 41.9, APP 5UTR inh inactive, IEC-6 cytotox inactive and BaF3 tox 43.9.
CCN(CC)CC#CC(O)(c1ccccc1)c1ccccc1 was read as KLF5 inhibitor inactive, Ba/F3 V617F tox inactive, APP 5UTR inh 49, IEC-6 cytotox inactive and BaF3 tox inactive.
CCOc1cc(CNCCc2ccc(S(N)(=O)=O)cc2)ccc1OCC(=O)NC1CCCCC1 was read as KLF5 inhibitor inactive, Ba/F3 V617F tox inactive, APP 5UTR inh 65, IEC-6 cytotox inactive and BaF3 tox inactive.
O=C(O)CSc1cccc[n+]1[O-] was read as KLF5 inhibitor inactive, Ba/F3 V617F tox inactive, APP 5UTR inh inactive, IEC-6 cytotox inactive and BaF3 tox inactive.
`CCc1cc2c(=O)n(Cc3ccco3)c(SCc3c(C)noc3C)nc2s1` gave KLF5 inhibitor inactive, Ba/F3 V617F tox inactive, APP 5UTR inh 50, IEC-6 cytotox inactive and BaF3 tox inactive.
For CCOc1ccc(NS(=O)(=O)c2ccc(C(=O)N3CCN(c4ncccn4)CC3)cc2)cc1 the results were KLF5 inhibitor inactive, Ba/F3 V617F tox inactive, APP 5UTR inh inactive, IEC-6 cytotox inactive and BaF3 tox 31.
O=c1nc2ccccc2c2n1CC(CN1CCN(C(c3ccccc3)c3ccccc3)CC1)N2 (stereo unspecified) was read as KLF5 inhibitor inactive, Ba/F3 V617F tox inactive, APP 5UTR inh inactive, IEC-6 cytotox inactive and BaF3 tox inactive.
Screening O=C(Nc1cccc(S(=O)(=O)N2CCCCC2)c1)c1ccc([N+](=O)[O-])o1 returned KLF5 inhibitor inactive, Ba/F3 V617F tox inactive, APP 5UTR inh 45, IEC-6 cytotox inactive and BaF3 tox inactive.
For COc1ccccc1N1CCN(C(=O)c2ccc(NC(C)=O)cc2)CC1 the results were KLF5 inhibitor inactive, Ba/F3 V617F tox inactive, APP 5UTR inh inactive, IEC-6 cytotox inactive and BaF3 tox inactive.
Screening C=CCNC1=C(Cl)C(=O)c2ccccc2C1=O returned KLF5 inhibitor inactive, Ba/F3 V617F tox inactive, APP 5UTR inh inactive, IEC-6 cytotox 27 and BaF3 tox inactive.
N#CCc1ccc(NC(=O)/C=C/c2ccc([N+](=O)[O-])o2)cc1 was read as KLF5 inhibitor inactive, Ba/F3 V617F tox 93.5, APP 5UTR inh 56.1, IEC-6 cytotox inactive and BaF3 tox 82.8.
Screening Cc1ccc(CNC(=O)Cc2ccc(-n3cccc3)cc2)cc1 returned KLF5 inhibitor inactive, Ba/F3 V617F tox inactive, APP 5UTR inh inactive, IEC-6 cytotox inactive and BaF3 tox inactive.
Screening CC(=O)Nc1ccc(S(=O)(=O)NCC(=O)OCc2ccccc2)cc1 returned KLF5 inhibitor inactive, Ba/F3 V617F tox inactive, APP 5UTR inh inactive, IEC-6 cytotox inactive and BaF3 tox inactive.
For N#C/C(=C/c1ccc(Br)s1)C(=O)NCCc1c[nH]c2ccccc12 the results were KLF5 inhibitor inactive, Ba/F3 V617F tox inactive, APP 5UTR inh inactive, IEC-6 cytotox inactive and BaF3 tox inactive.
O=C(c1ccco1)N1N=C(c2ccc(Br)cc2)CC1(O)C(F)(F)F (stereo unspecified) was read as KLF5 inhibitor inactive, Ba/F3 V617F tox inactive, APP 5UTR inh inactive, IEC-6 cytotox inactive and BaF3 tox 73.9.
Screening CCCCNc1ncnc2c1cnn2-c1ccc(C)cc1C returned KLF5 inhibitor inactive, Ba/F3 V617F tox inactive, APP 5UTR inh inactive, IEC-6 cytotox inactive and BaF3 tox inactive.
For O=C1Oc2ccccc2C(=O)/C1=C\N1CCN(c2ccccc2)CC1 the results were KLF5 inhibitor inactive, Ba/F3 V617F tox inactive, APP 5UTR inh inactive, IEC-6 cytotox inactive and BaF3 tox inactive.
`CS(=O)(=O)NCCNC(=O)c1cc(OCC(F)(F)F)ccc1OCC(F)(F)F` gave KLF5 inhibitor inactive, Ba/F3 V617F tox inactive, APP 5UTR inh 78, IEC-6 cytotox inactive and BaF3 tox inactive.
Screening COc1cc(/C=C2/CC/C(=C/c3ccc(O)c(OC)c3)C2=O)ccc1O returned KLF5 inhibitor inactive, Ba/F3 V617F tox inactive, IEC-6 cytotox inactive and BaF3 tox inactive.
Screening O=C(CCCN1C(=O)C(c2ccccc2)Oc2cccnc21)Nc1ccccc1Cl (stereo unspecified) returned KLF5 inhibitor inactive and IEC-6 cytotox inactive.
Cc1ccc(NC(=O)CN2C(=O)C3C4C=CC(C4)C3C2=O)cc1S(=O)(=O)N(C)C (stereo unspecified) was read as KLF5 inhibitor inactive, Ba/F3 V617F tox inactive, APP 5UTR inh 55, IEC-6 cytotox inactive and BaF3 tox inactive.
`C/C(=N\NC(=O)C1CCCN(S(=O)(=O)c2ccccc2)C1)c1ccccn1` (stereo unspecified) gave KLF5 inhibitor inactive, Ba/F3 V617F tox inactive, APP 5UTR inh 46, IEC-6 cytotox inactive and BaF3 tox inactive.
Screening Cc1ccc(C)c(NS(=O)(=O)c2ccc3c(c2)Cc2cc(S(=O)(=O)Nc4cc(C)ccc4C)ccc2-3)c1 returned KLF5 inhibitor inactive, Ba/F3 V617F tox inactive, APP 5UTR inh inactive, IEC-6 cytotox inactive and BaF3 tox inactive.
For CN(C)c1nc2ccccc2n(C)c1=O the results were KLF5 inhibitor inactive, Ba/F3 V617F tox inactive, APP 5UTR inh inactive, IEC-6 cytotox inactive and BaF3 tox inactive.
Screening COc1cccc2sc(Nc3nnc(-c4ccccc4Cl)o3)nc12 returned KLF5 inhibitor inactive, Ba/F3 V617F tox 82.1, APP 5UTR inh 84.7, IEC-6 cytotox inactive and BaF3 tox 85.1.
For S=c1sc2c(Cl)ncnc2n1-c1ccccc1 the results were KLF5 inhibitor inactive, Ba/F3 V617F tox inactive, APP 5UTR inh 65, IEC-6 cytotox inactive and BaF3 tox inactive.
For Cc1ccc(-c2c[n+](Cc3ccc(Cl)c(Cl)c3)c3n2CCC3)cc1 the results were KLF5 inhibitor inactive, Ba/F3 V617F tox 78, APP 5UTR inh inactive, IEC-6 cytotox inactive and BaF3 tox 73.
Screening O=C(OCN1C(=O)c2ccccc2C1=O)c1cccs1 returned KLF5 inhibitor inactive, Ba/F3 V617F tox inactive, APP 5UTR inh inactive, IEC-6 cytotox inactive and BaF3 tox 94.
`C/C(=N\NC(=O)c1cccc(Br)c1)c1ccccn1` gave KLF5 inhibitor inactive and IEC-6 cytotox inactive.
Cc1cccc(/C=N/NC(=O)c2cc(C3CC3)nc3ccccc23)n1 was read as KLF5 inhibitor inactive and IEC-6 cytotox inactive.
For O=C(Nc1ccccc1N1CCN(C(=O)c2ccccc2)CC1)c1cc2ccccc2o1 the results were KLF5 inhibitor inactive, Ba/F3 V617F tox inactive, APP 5UTR inh inactive, IEC-6 cytotox inactive and BaF3 tox inactive.

Assay outcomes as filed in PubChem BioAssay.
